IL-1B inflam inh: qHTS for Inhibitors of Inflammasome Signaling: IL-1-beta AlphaLISA Primary Screen; THP-1 LPS/ATP IL-1B secretion, AlphaLISA, 16 h; stronger effect = lower value; activity change, % at 57.5 µM; 360,000 tested, 4.7% active; in the data active = activity change below about -50%; inconclusive = mostly about -30% to -49%
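THP-1 cells pretreated 1 hr with compounds (up to 57.5 uM final), then stimulated with LPS (250 ng/mL final) plus ATP (1.25 mM final); secreted IL-1B measured by AlphaLISA after 16 hr, decreased signal indicating inhibition.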
TDP1 cell CPT: qHTS for Inhibitors of human tyrosyl-DNA phosphodiesterase 1 (TDP1): qHTS in cells in presence of CPT; AID 686979, 2013; chicken DT40 Tdp1-/-;hTDP1 cells + 20 nM CPT, ATP luminescence, 48 h; 420,000 tested, 12% active; Potency, µM (top dose mostly 46.2 µM), actives largely listed as inhibitors; also: nearly all actives have a fitted effect of over 55% in size
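Cell growth measured by CellTiter-Glo luminescence after a minimum 48 h, 37 C compound exposure with 20 nM CPT in Tdp1-knockout DT40 cells stably expressing hTDP1, seeded 400/well; qHTS titration format.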
TDP1 cell noCPT: qHTS for Inhibitors of human tyrosyl-DNA phosphodiesterase 1 (TDP1): qHTS in cells in absence of CPT | Potency, µM (series often up to 46.2 µM), most hits filed as inhibitors | DT40 Tdp1-/- hTDP1 cells, no CPT, ATP luminescence, 48 h | AID 686978, 2013 | 420,000 tested, 15% active; also: nearly all actives have a fitted effect of over 55% in size
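Camptothecin absent (DMSO only). Human TDP1-complemented DT40 knockout cells, 400 cells/well, 37 °C for minimum 48 hr; ATP measured via CellTiter-Glo, 30 min dark incubation, luminescence.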
HT1080-NT tox: qHTS for induction of synthetic lethality in tumor cells producing 2HG: qHTS for the HT-1080-NT fibrosarcoma cell line; AID 686970, 2013; Potency, µM (doses to about 46.1 µM), actives largely listed as cytotoxic; HT-1080-NT fibrosarcoma viability, CellTiter-Glo ATP luminescence, 48 h; 360,000 tested, 1.6% active;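 also: NT is the 2HG producing partner of a matched IDH1 knockdown line; nearly all actives have a fitted effect of over 55% in size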
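HT-1080-NT; 750 cells/well; 5% FBS RPMI; 48 h compound, 37 degrees C; CellTiter-Glo luminescence; curve fitting and curve-class assignment.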
HT1080 IDH1KD tx: qHTS for induction of synthetic lethality in tumor cells producing 2HG: qHTS for the HT-1080-IDH1KD cell line. 360,000 tested, 2% active. Potency, µM (titrated, usually from 46.1 µM), usual class: cytotoxic. HT-1080 IDH1 knockdown viability, ATP luminescence, 48 h
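% activity derives from luminescence (CellTiter-Glo), normalised to DMSO and no-cell wells. HT-1080-IDH1KD cells, 750/well, had 48 h compound exposure at 37 °C.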
Each line names hits and unclear results; the compound was inactive in the other large screens. This is a sample that favours compounds with a hit; in the whole collection about 19% have one here. Unless noted, calls follow the shape of the dose curve; as a rule, active = well fitted curve in the direction sought with a large enough effect; inconclusive = small, poorly fitted or top-dose-only effect, or another doubt; inactive = no such curve, though single readings can be large; an effect the other way counts as inactive or inconclusive.

COC(=O)COc1ccc(S(=O)(=O)Nc2cc([N+](=O)[O-])ccc2C)cc1	none
CCOC(=O)c1cc(CC)sc1NC(=O)c1cc(OC)c(OC)c(OC)c1	TDP1 cell CPT inconclusive, TDP1 cell noCPT 17.8µM
Cc1cc(Cl)ccc1-n1c(CCC(=O)O)ccc1-c1cccs1	none (no result: IL-1B inflam inh, HT1080-NT tox, HT1080 IDH1KD tx)
Cc1cc(/C=C(/C#N)c2nc3ccccc3[nH]2)c(C)n1-c1cc(C(=O)O)cc(C(=O)O)c1	none
Cc1cc(C)nc(NC(=O)C(c2ccccc2)c2ccccc2)c1	TDP1 cell CPT inconclusive, TDP1 cell noCPT 15µM
NC/C(=N\O)c1ccc(Cl)cc1Cl	none
OCCNCc1cccc(OCc2ccc(Cl)cc2)c1	IL-1B inflam inh -56, TDP1 cell CPT inconclusive, TDP1 cell noCPT inconclusive, HT1080-NT tox inconclusive, HT1080 IDH1KD tx inconclusive
COc1ccc(NC(=O)c2c(NC(=O)CNCc3ccco3)sc3c2CCC3)cc1	none
CCc1nc2ccc(C(=O)N3CCN(C(=O)c4ccco4)CC3)cn2c1N(CC)Cc1cccc(Br)c1	TDP1 cell CPT 15µM, TDP1 cell noCPT 23µM
CCCCn1c(SCc2ccc(C(=O)OC)o2)nc2cc(S(N)(=O)=O)ccc21	IL-1B inflam inh -78, TDP1 cell CPT 3.3µM, TDP1 cell noCPT 9.2µM, HT1080-NT tox inconclusive
CNC(=O)c1cc2c(-c3ccccc3)nn(C)c2s1	TDP1 cell CPT inconclusive, TDP1 cell noCPT 20.6µM
Cc1ccc(S(=O)(=O)N(C)c2ccc(OCC(=O)Nc3nc4c(ccc5ccccc54)s3)cc2)cc1	TDP1 cell CPT inconclusive, TDP1 cell noCPT inconclusive
CC(C)Cc1nc(Nc2ccccc2C#N)c2nnn(Cc3ccccc3)c2n1	IL-1B inflam inh inconclusive, TDP1 cell noCPT inconclusive, HT1080-NT tox inconclusive, HT1080 IDH1KD tx 18.4µM
CCn1cc(C(=O)NCc2ccccc2)c(=O)c2cc(F)c(N3CCN(C(=O)c4ccco4)CC3)cc21	IL-1B inflam inh -64, TDP1 cell CPT 10µM, TDP1 cell noCPT 9.2µM, HT1080-NT tox 21µM, HT1080 IDH1KD tx inconclusive
Cc1ccc(/C=C(\C#N)C(=O)Nc2cccc(C)n2)cc1	none
CC(=O)Nc1ccc(C(=O)N2CCCCC2c2cc(C(=O)NCc3ccccc3)no2)cc1 (stereo unspecified)	HT1080-NT tox inconclusive
OC(c1cc(F)cc(Cl)c1)c1ncc(-c2cccc(C(F)(F)F)c2)[nH]1 (stereo unspecified)	TDP1 cell CPT 16.4µM, TDP1 cell noCPT 13µM, HT1080-NT tox inconclusive, HT1080 IDH1KD tx inconclusive
CCOC(=O)c1sc(NC(=O)Nc2ccc(Cl)cc2)nc1C	TDP1 cell CPT inconclusive, TDP1 cell noCPT 23µM
CC(C)(NC(=O)N1CCOCC1)c1cccc(C(C)(C)NC(=O)N2CCOCC2)c1	none
CC(C)(CO)NC(=O)C(Cc1ccccc1)N1C(=O)c2ccccc2C1=O (stereo unspecified)	none
CC(=O)c1ccc(OCC(=O)N2CCCC2c2ccc3c(c2)OCCCO3)cc1 (stereo unspecified)	none
O=C(Nc1cccc(F)c1)C1CCCN(S(=O)(=O)c2ccccc2)C1 (stereo unspecified)	TDP1 cell CPT 18.4µM, TDP1 cell noCPT inconclusive
COc1cc(C(=O)NCCN2C(=O)S/C(=C\c3ccc(F)cc3)C2=O)ccc1OCC(=O)N1CCOCC1	TDP1 cell CPT 16.4µM, TDP1 cell noCPT 14.6µM, HT1080-NT tox inconclusive
Clc1ccc(OCCOCCN2CCCCC2)c(Br)c1	none
N#CCCN(C(=O)CSc1nc(-c2ccccc2)cn1N)c1ccc(F)cc1	none
NCCCC[C@H](NC(=O)[C@@H]1CCCN1C(=O)[C@@H]1CSSC[C@H](N)C(=O)N[C@@H](Cc2ccccc2)C(=O)N[C@@H](Cc2ccccc2)C(=O)N[C@@H](CCC(N)=O)C(=O)N[C@@H](CC(N)=O)C(=O)N1)C(=O)NCC(N)=O	none (no result: IL-1B inflam inh, HT1080-NT tox, HT1080 IDH1KD tx)
[O-]/C(=C(\C(=S)Nc1cccc2ccccc12)[n+]1ccccc1)c1ccc(OC(F)F)cc1	TDP1 cell CPT inconclusive, TDP1 cell noCPT 21µM
O=C(NCC1COc2ccccc2O1)c1cc(S(=O)(=O)N2CCOCC2)ccc1F (stereo unspecified)	none
NC(=O)NNc1ncc(C(F)(F)F)cc1Cl	none
O=C(Nc1ccccc1C(F)(F)F)C1CCCC1	none
COc1cccc(CSCC(=O)NCCc2ccccc2)c1OC	TDP1 cell CPT inconclusive
CC(=O)CCn1cnc([N+](=O)[O-])n1	none
Cc1cccc(NS(=O)(=O)c2cc(OCC(N)=O)c(C)cc2Cl)c1	TDP1 cell noCPT inconclusive
Cc1ccc(S(=O)(=O)N2CC3C(=O)C[C@@H](c4ccccc4)N(S(=O)(=O)c4ccccc4Cl)C3CC2c2ccccc2)cc1 (stereo partly specified)	none
CCCNC(=O)C1(C)CCN(Cc2ccc(C(=O)OCC)cc2)C1 (stereo unspecified)	TDP1 cell CPT inconclusive, TDP1 cell noCPT 16µM
O=C(Nc1ccc(-c2nc3cccnc3s2)cc1)c1cccnc1Cl	none
CCNC(=O)C1(C)CCN(Cc2csc(-c3ccccc3)n2)C1 (stereo unspecified)	TDP1 cell CPT inconclusive, TDP1 cell noCPT 12µM
CCCNC(=O)C1CC(c2ccccc2C(F)(F)F)=NO1 (stereo unspecified)	none
COC(=O)c1cc2c(ccn2-c2ccc(F)cc2)n1Cc1cccc(OC)c1	TDP1 cell CPT 7.3µM, TDP1 cell noCPT 16µM, HT1080 IDH1KD tx inconclusive
O=C(c1ccc2ccccc2c1)C1CCCN(C(=O)CN2C(=O)CSC2=O)C1 (stereo unspecified)	none
CCc1nnc(NC(=O)c2nc(S(=O)(=O)Cc3ccc(C)cc3)ncc2Cl)s1	IL-1B inflam inh -102, TDP1 cell CPT 16µM, TDP1 cell noCPT 21µM, HT1080-NT tox 18µM, HT1080 IDH1KD tx 15µM
Cc1ccc(-n2c3nc(=O)[nH]c(=O)c-3cc3cc([N+](=O)[O-])ccc32)cc1C	TDP1 cell CPT 0.581µM, TDP1 cell noCPT 1.3µM, HT1080 IDH1KD tx inconclusive
CC(C)(C)n1nnnc1C(c1cccs1)N1CCN(c2ccccc2)CC1 (stereo unspecified)	TDP1 cell noCPT inconclusive
CSc1ncccc1C(=O)N1CCCC(C(=O)c2ccc3ccccc3c2)C1 (stereo unspecified)	IL-1B inflam inh -56, TDP1 cell CPT inconclusive, TDP1 cell noCPT 21µM
OC[C@@H]1[C@@H](c2ccccc2)C(c2cccc(Cl)c2)=NN1c1ccccc1	IL-1B inflam inh inconclusive, TDP1 cell CPT 21µM, TDP1 cell noCPT 21µM, HT1080-NT tox 12µM, HT1080 IDH1KD tx inconclusive
COc1cccc(C(=O)NCC[N+](C)(C)C)c1	none
COc1ccc(N2CCN(C(=O)c3cc(S(=O)(=O)N4CCCCCC4)ccc3OC)CC2)cc1	TDP1 cell CPT inconclusive, TDP1 cell noCPT 16.4µM
Cc1cccc(C)c1NC(=O)C(c1ccccc1)n1c(=O)c(-c2cc3ccccc3[nH]2)nc2ccccc21 (stereo unspecified)	TDP1 cell CPT 16µM, TDP1 cell noCPT 15µM, HT1080-NT tox inconclusive, HT1080 IDH1KD tx inconclusive
COc1ccccc1N1CCN(C(=O)C2CCN(S(=O)(=O)c3cccs3)CC2)CC1	TDP1 cell CPT 16µM, TDP1 cell noCPT 21µM (no result: IL-1B inflam inh, HT1080-NT tox, HT1080 IDH1KD tx)
CCSc1nc(COC(=O)NC)c(COC(=O)NC)n1C	TDP1 cell CPT 2.3µM, TDP1 cell noCPT 5.2µM
CCOc1ccccc1-n1nnnc1SCC(=O)O	none
O=C(NCCN1CCOCC1)c1ccc2c(c1)N(Cc1ccccc1)CCS2	TDP1 cell CPT inconclusive, TDP1 cell noCPT inconclusive
CCCCNC(=S)N(CCN(CC)CC)Cc1cc2cc3c(cc2[nH]c1=O)OCCO3	IL-1B inflam inh inconclusive, TDP1 cell CPT 26µM, TDP1 cell noCPT inconclusive

Screening data from PubChem BioAssay.
